The values that follow come from the antibiotic and cytotoxicity screens of Wong et al. (2023).

The whole screen tested about 39,000 compounds, of which about 3,300 (8.5%) were called active. This is one part of a sample in which actives are shown more often than they occur.

The subject of this assay is HepG2. The experiment in a line: cytotoxicity call (relative viability < 0.9). The following applies: 10 µM.
In the case of `CN(C)CCCCNC(=O)[C@@H]1C[C@@H]2C(=O)N[C@@H](CCCC[N+](C)(C)C)C(=O)N2[C@@H]1c1cccc(OCCO)c1`, the cytotoxicity call is “inactive”. With `Cc1ccc(S(=O)(=O)Nc2cccc3c2O[C@H](CN(C)S(C)(=O)=O)[C@@H](C)CN([C@H](C)CO)C3=O)cc1`, the cytotoxicity call is “inactive”.

For the molecule `C[C@@H]1CN([C@H](C)CO)C(=O)c2cccc(NC(=O)Nc3ccc(C(F)(F)F)cc3)c2O[C@H]1CN(C)C(=O)NC1CCCCC1`, the cytotoxicity call was “active”. In the case of `COc1ccc(NC(=O)N(C)C[C@H]2Oc3ccc(NC(=O)Nc4cccc5ccccc45)cc3CC(=O)N([C@H](C)CO)C[C@H]2C)cc1` it was “inactive”. The value for `OC[C@H]1O[C@@H](n2cnc3c(N[C@@H]4CCOC4)ncnc32)[C@H](O)[C@@H]1O` was “inactive”. The value for `C[C@@H]1CN([C@H](C)CO)C(=O)c2cccc(NC(=O)CCCCCC(=O)Nc3ccccc3N)c2O[C@@H]1CN(C)CC1CCCCC1` was “inactive”; that for `O=C(C[C@H]1C[C@H]2c3cc(NS(=O)(=O)c4ccc(F)cc4)ccc3O[C@H]2[C@@H](CO)O1)NCc1cccnc1` was “inactive”. On to `C[C@@H]1CN([C@H](C)CO)C(=O)Cc2cc(NC(=O)Nc3ccc(C(F)(F)F)cc3)ccc2O[C@@H]1CN(C)C(=O)NC1CCCCC1`, for which the cytotoxicity call is “active”.

Turning to `C[C@@H]1CCCCO[C@H](CN(C)Cc2ccc(Cl)c(Cl)c2)[C@H](C)CN([C@@H](C)CO)C(=O)c2cc(NC(=O)CCC(F)(F)F)ccc2O1`, the cytotoxicity call was “active”. The value for `C[C@@H]1CN([C@H](C)CO)C(=O)c2cccc(NC(=O)C3CCOCC3)c2O[C@H]1CN(C)S(=O)(=O)c1cccs1` was “inactive”; that for `CC(=O)N(C)C[C@H]1Oc2ncc(C#C[C@H](C)O)cc2C(=O)N([C@@H](C)CO)C[C@H]1C` was “inactive”; that for `CCCNC(=O)N1C[C@H]2[C@@H](c3ccccc31)[C@H](CO)N2C(=O)CN1CCOCC1` was “inactive”. As for `CCCN(C)C[C@@H]1OCCCC[C@@H](C)Oc2ccc(NS(=O)(=O)c3cn(C)cn3)cc2C(=O)N([C@H](C)CO)C[C@@H]1C`, the cytotoxicity call was “inactive”. In the case of `C[C@H]1CN([C@@H](C)CO)C(=O)c2cc(NC(=O)c3ccncc3)ccc2O[C@H]1CN(C)Cc1ccc(C(=O)O)cc1` it was “inactive”. The value for `O=C(C[C@H]1C[C@H]2c3cc(NC(=O)Nc4ccccc4F)ccc3O[C@H]2[C@H](CO)O1)NCc1ccc(Oc2ccccc2)cc1` was “inactive”.

As for `OC[C@@H]1CCCO1`, the cytotoxicity call is “inactive”. The value for `C[C@H]1CN([C@@H](C)CO)C(=O)Cc2cc(NC(=O)Nc3ccc(F)cc3)ccc2O[C@H]1CN(C)S(=O)(=O)c1ccc(Oc2ccccc2)cc1` was “active”; that for `CC(C)NC(=O)N(C)C[C@@H]1Oc2cc(C#Cc3cccc(F)c3)ccc2S(=O)(=O)N([C@@H](C)CO)C[C@@H]1C` was “inactive”; that for `Cc1noc(C)c1NC(=O)Nc1ccc2c(c1)CC(=O)N([C@H](C)CO)C[C@@H](C)[C@H](CN(C)Cc1ccc(C(F)(F)F)cc1)O2` was “inactive”. The value for `C[C@@H]1CN([C@@H](C)CO)C(=O)Cc2cc(NC(=O)Nc3ccc(C(F)(F)F)cc3)ccc2O[C@@H]1CN(C)Cc1ccc(C(F)(F)F)cc1` was “active”; that for `C[C@H]1CN([C@@H](C)CO)C(=O)c2cccc(NC(=O)Nc3ccc(C(F)(F)F)cc3)c2O[C@H]1CN(C)S(=O)(=O)c1ccc(Cl)cc1` was “active”.

Take `C[C@@H]1CN([C@@H](C)CO)C(=O)CCCn2cc(nn2)CO[C@H]1CN(C)S(=O)(=O)c1ccc(Oc2ccccc2)nc1`: the cytotoxicity call is “inactive”. Take `C[N+](C)(C)[C@@H]1[C@H]2OC[C@H](O)[C@H]2O[C@@H]1O`: the cytotoxicity call is “inactive”. The value for `C[C@@H]1CN([C@H](C)CO)C(=O)c2cc(NC(=O)c3ccccc3)ccc2O[C@@H](C)CCCCO[C@H]1CN(C)C(=O)Nc1cccc2ccccc12` was “active”; that for `COc1ccc(CN(C)C[C@@H]2Oc3ccc(NC(=O)Nc4cccc5ccccc45)cc3CC(=O)N([C@H](C)CO)C[C@H]2C)cc1` was “inactive”. In the case of `C[C@@H]1CN([C@H](C)CO)C(=O)c2cc(NS(=O)(=O)c3ccc(F)cc3)ccc2O[C@@H]1CN(C)S(=O)(=O)c1cccs1` it was “inactive”; in that of `COc1cccc(C#Cc2ccc3c(c2)O[C@H](CN(C)C(C)=O)[C@@H](C)CN([C@H](C)CO)S3(=O)=O)c1`, “inactive”.

Turning to `Cn1c(=O)[nH]c2ccccc21`, the cytotoxicity call is “inactive”. As to `C[C@@H]1CCCCO[C@@H](CN(C)S(=O)(=O)c2ccc(Cl)cc2)[C@@H](C)CN([C@@H](C)CO)C(=O)c2cc(NC(=O)Nc3ccc(C(F)(F)F)cc3)ccc2O1`, the cytotoxicity call was “inactive”. With `CC(C)NC(=O)N(C)C[C@@H]1Oc2ccc(NC(=O)Nc3ccc4c(c3)OCO4)cc2C(=O)N([C@H](C)CO)C[C@@H]1C`, the cytotoxicity call is “inactive”. In the case of `COc1ccc([Si](C)(C)[C@H]2[C@H](CC(=O)N3Cc4ccccc4C[C@H]3CO)O[C@@]3(C(=O)N(Cc4cccc(N5CCOC5=O)c4)c4ccccc43)[C@@H]2C)cc1` it was “inactive”; in that of `C[C@@H]1CCCCO[C@H](CN(C)Cc2ccc(Cl)c(Cl)c2)[C@@H](C)CN([C@H](C)CO)C(=O)c2cc(NS(C)(=O)=O)ccc2O1`, “inactive”.

Regarding `CCC[C@@H](O)C#Cc1cnc2c(c1)C(=O)N([C@H](C)CO)C[C@H](C)[C@H](CN(C)S(=O)(=O)c1ccccc1)O2`, the cytotoxicity call is “inactive”.

Consider `COCC(=O)N1CC[C@]2(CC1)CN(Cc1ccc3c(c1)OCO3)[C@@H](CO)c1c2c2ccc(cc2n1C)OC`, for which the cytotoxicity call was “inactive”. The value for `C[C@H](CO)N1C[C@H](C)[C@H](CN(C)Cc2ccc(C(=O)O)cc2)Oc2c(NC(=O)Nc3ccc(C(F)(F)F)cc3)cccc2C1=O` was “inactive”; that for `C[C@@H]1CN([C@H](C)CO)C(=O)c2c(c3ccccc3n2C)-c2ccccc2CO[C@H]1CN(C)Cc1cccc(O)c1` was “inactive”; that for `CN(C)CCCNC(=O)C[C@H]1CC[C@H]2[C@H](COc3ccc(NC(=O)NC4CCCC4)cc3C(=O)N2C)O1` was “inactive”. The value for `CO[C@@H]1CN(C)C(=O)c2cc(NC(=O)C3CCCC3)ccc2OC[C@@H](C)N(C(=O)Nc2ccc(C(F)(F)F)cc2)C[C@H]1C` was “inactive”; that for `O=C(C[C@@H]1C[C@@H]2c3cc(NC(=O)c4ccc5c(c4)OCO5)ccc3O[C@@H]2[C@@H](CO)O1)NCCc1ccccc1` was “inactive”. The value for `C[C@@H]1CN([C@H](C)CO)C(=O)Cc2cc(NS(=O)(=O)c3ccc(F)cc3)ccc2O[C@@H]1CN(C)C(=O)Nc1cccc2ccccc12` was “inactive”; that for `Cc1noc(C)c1S(=O)(=O)N(C)C[C@@H]1Oc2ccc(NS(=O)(=O)c3cccs3)cc2CC(=O)N([C@H](C)CO)C[C@@H]1C` was “inactive”; that for `C[C@@H]1CN([C@@H](C)CO)C(=O)c2cc(NC(=O)CCCCCC(=O)Nc3ccccc3N)ccc2O[C@@H]1CN(C)Cc1ccc(C(F)(F)F)cc1` was “inactive”. Consider `Cn1c(=O)cc(N2CCC[C@@H](N)C2)n(Cc2ccccc2C#N)c1=O`, for which the cytotoxicity call is “inactive”.

In the case of `C[C@H]1CN([C@@H](C)CO)C(=O)c2cc(NC(=O)Cn3cnnn3)ccc2O[C@H]1CN(C)Cc1ccc(C(=O)O)cc1`, the cytotoxicity call is “inactive”.

Turning to `O=C(NCCCN1CCOCC1)C(=O)NC1CC1`, the cytotoxicity call is “inactive”. Regarding `CO[C@@H](C(=O)N(C)C[C@@H]1OCc2ccccc2-c2c(n(C)c3ccccc23)C(=O)N([C@H](C)CO)C[C@@H]1C)c1ccccc1`, the cytotoxicity call was “inactive”. In the case of `C[C@@H]1CN([C@@H](C)CO)C(=O)c2cccc(NC(=O)Nc3ccc(F)cc3)c2O[C@@H]1CN(C)Cc1ccc(-c2ccccc2)cc1` it was “active”; in that of `C[C@@H]1CCCCO[C@H](CN(C)CC2CCCCC2)[C@H](C)CN([C@H](C)CO)C(=O)c2cc(NC(=O)Nc3cccc4ccccc34)ccc2O1`, “active”; in that of `COc1ccc([Si](C)(C)[C@H]2[C@H](CCO)O[C@@]3(C(=O)N(Cc4cccc(N5CCCCC5=O)c4)c4ccccc43)[C@@H]2C)cc1`, “inactive”. The value for `Cc1ccc(S(=O)(=O)N(C)C[C@@H]2Oc3ccc(NC(=O)Nc4ccc(C(F)(F)F)cc4)cc3CC(=O)N([C@H](C)CO)C[C@H]2C)cc1` was “inactive”; that for `C[C@@H]1CN([C@H](C)CO[Si](C)(C)C(C)(C)C)C(=O)c2cc(NC(=O)Nc3ccccc3)ccc2O[C@@H](C)CCCCO[C@H]1CN(C)S(=O)(=O)c1ccc(F)cc1` was “inactive”; that for `C[C@H](CO)N1C[C@H](C)[C@H](CN(C)Cc2ccc(C(=O)Nc3ccccc3N)cc2)Oc2ccc(NC(=O)Nc3ccc(C(F)(F)F)cc3)cc2C1=O` was “active”.

`C[C@H](CO)N1C[C@H](C)[C@@H](CN(C)C(=O)Cc2cccnc2)Oc2cc(C#CC3(O)CCCC3)ccc2S1(=O)=O`: the cytotoxicity call was “inactive”. As to `Cc1noc(C)c1S(=O)(=O)N(C)C[C@H]1Oc2ccc(NS(=O)(=O)c3cccs3)cc2CC(=O)N([C@@H](C)CO)C[C@H]1C`, the cytotoxicity call is “inactive”. For `C[C@@H]1CCCCO[C@H](CN(C)C(=O)Nc2ccccc2)[C@H](C)CN([C@H](C)CO)C(=O)c2cc(NC(=O)Nc3ccc(C(F)(F)F)cc3)ccc2O1`, the cytotoxicity call is “active”. The value for `C[C@@H]1CN([C@H](C)CO)S(=O)(=O)c2ccc(C#Cc3ccncc3)cc2O[C@H]1CN(C)S(=O)(=O)c1ccccc1` was “active”. On to `COc1ccc2c3c([nH]c2c1)[C@@H](CO)N(Cc1ccc(cc1)Cl)C[C@]13CN(CCc2ccccc2)C1`, for which the cytotoxicity call is “active”. The value for `C[C@@H]1CN([C@H](C)CO)S(=O)(=O)c2ccc(/C=C/c3ccccc3)cc2O[C@@H]1CN(C)C(=O)CN1CCOCC1` was “inactive”; that for `C[C@@H]1CN([C@H](C)CO)C(=O)c2cc(NC(=O)NC3CCCCC3)ccc2O[C@H]1CN(C)S(=O)(=O)c1cn(C)cn1` was “inactive”; that for `C[C@@H]1CCCCO[C@@H](CN(C)Cc2ccncc2)[C@H](C)CN([C@@H](C)CO)C(=O)c2cc(NC(=O)CCCCCC(=O)Nc3ccccc3N)ccc2O1` was “inactive”. In the case of `C[C@@H]1CN([C@@H](C)CO)C(=O)c2cc(N(C)C)ccc2O[C@@H](C)CCCCO[C@@H]1CN(C)Cc1ccc(C(F)(F)F)cc1`, the cytotoxicity call was “inactive”. With `O=C(C[C@@H]1CC=CCC[C@@H](Cc2ccc(F)cc2)C(=O)OC[C@@H](Cc2c[nH]c3ccccc23)NC1=O)N[C@H](CO)Cc1ccccc1`, the cytotoxicity call is “active”.

`COc1ccccc1C#Cc1cnc2c(c1)C(=O)N([C@@H](C)CO)C[C@@H](C)[C@H](CN(C)C(=O)c1ccc3c(c1)OCO3)O2`: the cytotoxicity call is “inactive”.

For the molecule `C[C@H](CO)N1C[C@H](C)[C@H](CN(C)S(=O)(=O)c2cn(C)cn2)Oc2ccc(NS(=O)(=O)c3ccccc3)cc2C1=O`, the cytotoxicity call is “inactive”. The value for `C[C@H]1CN([C@@H](C)CO)S(=O)(=O)c2ccc(C#Cc3ccncc3)cc2O[C@@H]1CN(C)C(=O)C1CCOCC1` was “active”; that for `C=CCC[C@@H](Cc1ccc(F)cc1)C(=O)OC[C@@H](NC(=O)[C@H](CC=C)CC(=O)N(CCO)Cc1ccccc1)c1ccccc1` was “inactive”; that for `C[C@@H]1CN([C@H](C)CO)C(=O)c2cc(NC(=O)C3CC3)ccc2O[C@@H]1CN(C)Cc1ccc(Oc2ccccc2)cc1` was “inactive”. As to `C[C@H]1CN([C@@H](C)CO)C(=O)Cc2cc(NC(=O)Nc3ccc4c(c3)OCO4)ccc2O[C@H]1CN(C)Cc1ccc(C(F)(F)F)cc1`, the cytotoxicity call was “active”. In the case of `COc1cc2nc(N3CCN(C(=O)c4ccco4)CC3)nc(N)c2cc1OC.Cl` it was “active”; in that of `C[C@H]1CN([C@@H](C)CO)C(=O)CCCn2cc(nn2)CO[C@@H]1CN(C)C(=O)c1ccc(N2CCN(C)CC2)cc1`, “active”; in that of `C[C@H](CO)N1C[C@H](C)[C@@H](CN(C)Cc2ccc(Cl)c(Cl)c2)Oc2ccc(NC(=O)Nc3ccc(C(F)(F)F)cc3)cc2CC1=O`, “active”. In the case of `CNC(=O)[C@@]12CCC3(CCN(C(=O)COC)CC3)[C@H]1CN(S(C)(=O)=O)C2` it was “inactive”; in that of `COCCOC(=O)N1C(=O)[C@@]2(c3cc(C#CCC(C(=O)OC)C(=O)OC)ccc31)[C@H](C(=O)N1CCCCCCC1)[C@H]1C(=O)O[C@H](c3ccccc3)[C@H](c3ccccc3)N1[C@@H]2c1ccc(OCCO)cc1`, “inactive”; in that of `CC(C)N(CCCNC(=O)Nc1ccc(C(C)(C)C)cc1)C[C@H]1O[C@@H](n2cnc3c(N)ncnc32)[C@@H](O)[C@H]1O`, “inactive”. The value for `C[C@H]1CN([C@@H](C)CO)C(=O)c2cc(C#CCc3ccccc3)cnc2O[C@@H]1CN(C)C(=O)C1CCOCC1` was “inactive”. As for `CO[C@H]1CN(C)C(=O)c2cc(NS(C)(=O)=O)ccc2OC[C@H](C)N(C(=O)C2CCCCC2)C[C@@H]1C`, the cytotoxicity call is “inactive”. In the case of `COc1ccc(S(=O)(=O)N(C)C[C@H]2OCCCC[C@H](C)Oc3ccc(NC(=O)Nc4ccc5c(c4)OCO5)cc3C(=O)N([C@H](C)CO)C[C@@H]2C)cc1` it was “inactive”. In the case of `Cc1noc(C)c1NC(=O)Nc1ccc2c(c1)C(=O)N([C@@H](C)CO)C[C@@H](C)[C@H](CN(C)Cc1ccc(Cl)c(Cl)c1)OCCCC[C@H](C)O2` it was “inactive”; in that of `C[C@H](CO)N1C[C@H](C)[C@@H](CN(C)CC2CC2)Oc2ccc(NC(=O)CCN3CCOCC3)cc2CC1=O`, “inactive”. For the molecule `O=C(C[C@H]1CC[C@@H](NS(=O)(=O)c2ccccc2F)[C@H](CO)O1)NCCCN1CCOCC1`, the cytotoxicity call was “inactive”. The value for `Cc1ccc(S(=O)(=O)Nc2ccc3c(c2)C(=O)N([C@@H](C)CO)C[C@H](C)[C@@H](CN(C)C(=O)Nc2ccc(F)cc2)OCCCC[C@@H](C)O3)cc1` was “inactive”; that for `C[C@@H]1CCCCO[C@@H](CN(C)C(=O)c2ccncc2)[C@H](C)CN([C@@H](C)CO)C(=O)c2cc(NC(=O)C3CCCCC3)ccc2O1` was “inactive”.
